From PubChem
Compounds with a hit are over-represented: about 17% of the library has one in this group of screens.
HT1080 IDH1KD tx – toxicity to HT-1080 IDH1 knockdown cells (counter line); HT-1080 IDH1 knockdown viability, ATP luminescence, 48 h; Potency, µM (series often up to 46.1 µM), actives largely listed as cytotoxic; 360,000 compounds, 2% hits
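Knockdown cells (IDH1KD HT-1080) received compounds 2 h after plating at 750 cells/well and were kept 48 h at 37 °C in 5% FBS RPMI. A CellTiter-Glo luminescence read gave % activity for curve fitting.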
HepG2 tox-1 – counter-screen for TGF-b inhibitors: cytotoxicity in HepG2 cells; HepG2 CAGA-GFP viability, ATP luminescence, 18 h; Potency, µM (doses to about 46.1 µM), usual class: cytotoxic; 410,000 compounds, 0.76% hits; AID 588856
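CellTiter-Glo luminescence gave cytotoxicity after 18 hours at 37 degrees C. The cells were HepG2 CAGA-GFP in 1% FBS DMEM, stimulated with 500 pg/mL TGF-beta after compound addition. %Activity was normalised to no-cell wells (complete cell-killing) and DMSO (no toxicity), and curves were fitted and classified.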
TDP1 cell CPT – DT40-hTDP1 cell growth loss with CPT; Potency, µM (titrated, usually from 46.2 µM), most hits filed as inhibitors; chicken DT40 Tdp1-/-;hTDP1 cells + 20 nM CPT, ATP luminescence, 48 h; 420,000 compounds, 12% hits; also: nearly all actives have a fitted effect of over 55% in size
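Chicken DT40 Tdp1-/- cells stably complemented with human TDP1 were seeded at 400 cells/well in medium containing 20 nM camptothecin, exposed to pin-transferred compounds, and grown at 37 °C for at least 48 hr. Viability was read as ATP luminescence.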
TGFb SMAD3 inh – TGF-b pathway inhibition; 410,000 compounds, 1.2% hits; Potency, µM (doses to about 46.1 µM), hits mostly inhibitors; HepG2 CAGA-GFP TGF-b/SMAD3 reporter, GFP fluorescence, 18 h; TGF-beta stimulated, 500 pg/mL final; also: nearly all actives have a fitted effect of over 65% in size
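First, reporter cells (HEPG2 CAGA-GFP) rested 2 h at 37 degrees C. Next, compounds were pinned in and TGF-beta added to 500 pg/mL final. After 18 h, GFP was imaged per cell and summed per well.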
HT1080-NT tox – kills 2HG-producing HT-1080-NT fibrosarcoma cells | Potency, µM (highest dose often 46.1 µM), most hits filed as cytotoxic | HT-1080-NT fibrosarcoma viability, CellTiter-Glo ATP luminescence, 48 h | 360,000 compounds, 1.6% hits;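 also: NT is the 2HG producing partner of a matched IDH1 knockdown line; nearly all actives have a fitted effect of over 55% in size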
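Viability by CellTiter-Glo luminescence after 48 h compound exposure at 37C of HT-1080-NT cells (750/well, RPMI, 5% FBS). % activity scaled between DMSO wells and medium-only wells, then curve-fitted and categorized by curve class.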
DT40 TDP1 no CPT – qHTS for Inhibitors of human tyrosyl-DNA phosphodiesterase 1 (TDP1): qHTS in cells in absence of CPT. DT40 Tdp1-/- hTDP1 cells, no CPT, ATP luminescence, 48 h. Potency, µM (series often up to 46.2 µM), usual class: inhibitors. 420,000 compounds, 15% hits. AID 686978, 2013; also: nearly all actives have a fitted effect of over 55% in size
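Chicken DT40 Tdp1-/- cells stably complemented with human TDP1 were seeded at 400 cells/well with DMSO in place of 20 nM camptothecin. After compound pinning, cells grew at least 48 hr at 37 °C; viability read by CellTiter-Glo luminescence.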
TGFb CAGA inh – confirmation of TGF-b signaling inhibitors in HepG2 reporter cells; shares compounds with TGFb SMAD3 inh; HepG2 CAGA-GFP TGF-b reporter, GFP fluorescence, 18 h; cells stimulated with TGF-beta, 500 pg/mL; Potency, µM (top dose mostly 46.1 µM), hits mostly inhibitors; 1,600 compounds, 63% hits; AID 720534; also: nearly all actives have a fitted effect of over 65% in size
HepG2 tox-2 – counter-screen for TGF-b inhibitors: cytotoxicity in HepG2 cells; shares compounds with TGFb SMAD3 inh; HepG2 CAGA-GFP viability, ATP luminescence, 18 h; cells stimulated with TGF-beta, 500 pg/mL; Potency, µM (titrated, usually from 46.1 µM), actives largely listed as inhibitors; 1,600 compounds, 27% hits; also: nearly all actives have a fitted effect of over 70% in size
TGFb CCL64 inh – orthogonal confirmation of TGF-b inhibitors in CCL64 cells. CCL64 CAGA-GFP reporter, TGF-b stimulated, GFP fluorescence, 18 h. 1,600 compounds, 41% hits. AID 720536. Potency, µM (series often up to 46.1 µM), hits mostly inhibitors. shares compounds with TGFb SMAD3 inh; also: nearly all actives have a fitted effect of over 65% in size
TGFb COP inh – validation of TGF-b inhibitors in HepG2 COP promoter reporter. shares compounds with TGFb SMAD3 inh. HepG2 COP-GFP TGF-b reporter, GFP fluorescence, 18 h; cells stimulated by added recombinant TGF-beta. Potency, µM (series often up to 46.1 µM), usual class: inhibitors. 1,600 compounds, 3% hits; also: nearly all actives have a fitted effect of over 70% in size
Hits are given with their value; 0 = inactive; ? = inconclusive; - = not tested or not shown; ! = not active in a repeat; [ ] = another dose, or the depositor's remark. Calls follow the shape of the dose curve; as a rule, active = well fitted curve in the direction sought with a large enough effect; inconclusive = small, poorly fitted or top-dose-only effect, or another doubt; inactive = no such curve, though single readings can be large; an effect the other way counts as inactive or inconclusive.

SMILES	HT1080 IDH1KD tx	HepG2 tox-1	TDP1 cell CPT	TGFb SMAD3 inh	HT1080-NT tox	DT40 TDP1 no CPT	TGFb CAGA inh	HepG2 tox-2	TGFb CCL64 inh	TGFb COP inh
Cc1c(NC(=O)CSc2ccc3ccccc3n2)c(=O)n(-c2ccccc2)n1C	0	0	0	0	0	0	-	-	-	-
CN(C)/C=C/C(=O)c1ccc(Br)cc1	0	0	0	0	0	0	-	-	-	-
Cc1cc(-c2ccc(C)c(S(=O)(=O)N3CC(=O)Nc4ccccc43)c2)on1	0	0	0	0	0	0	-	-	-	-
CC1(C)Cc2c(cnn2-c2ccccc2)-c2c1c1ccccc1n2CC(O)CBr (stereo unspecified)	0[9.24 µM]	0	?	?	?	?	?	0	?	0
COc1ccc(C)cc1NC(=O)C1CCN(S(=O)(=O)c2c(C)noc2/C=C/c2ccco2)CC1	-	0	0	0	-	0	-	-	-	-
O=C(Nc1nc2ccc(F)cc2s1)c1ccc([N+](=O)[O-])o1	0	0	6.5µM	5.6µM	?	7.3µM	4.6µM	9.2µM	?	0
COc1cc(C2C3=C(COC3=O)Oc3cc4c(cc32)OCO4)ccc1O (stereo unspecified)	?	0	0.82µM	13µM	?	0.58µM	0	0	?	0
COc1cccc(/C=N/Nc2ncnc(Cl)c2N)c1O	4.1µM	0	0.82µM	7.1µM	8.2µM	0.52µM	?	12µM	5.2µM	0
COc1ccc(NC(=O)c2cc(C)no2)cc1	0	0	0	0	0	0	-	-	-	-
N#Cc1c(NC(=O)c2ccc([N+](=O)[O-])o2)sc2c1CCC2	?	0	18µM	?	?	10µM	12µM	9.2µM	15µM	0
COc1ccc(/C(C)=N/Nc2nc3ccccc3nc2C)cc1	?	0	?	7.94µM	?	23.1µM	?	0	0	0
CCNc1ncc2nc(-c3cc(F)cc(F)c3)c(=O)n(CCC#N)c2n1	-	-	0	-	-	0	-	-	-	-
C#CCOc1c(/C=C\c2nc(O)c([N+](=O)[O-])c(=O)[nH]2)cc(Br)cc1OC	0	0	0	0	0	0	-	-	-	-
COc1ccc(N2CCCC2)c(NC(=O)c2ccc([N+](=O)[O-])o2)c1	0	0	7.3µM	5.6µM	0	18µM	?	?	?	0
Cc1ccc(SC[C@H](C)CN2CC[C@H](C(C)(C)C)CCC2=O)cc1	0	11.2µM!	?	10µM	0	16.4µM	?	?	20.6µM	0
COc1ccc(C)cc1NC(=O)c1ccccc1NS(=O)(=O)c1ccc(Cl)s1	16µM	0	8.2µM	5µM	?	6.5µM	12µM	?	6.5µM	0
O=C1CCCN1CCCNc1nc(NCc2cccs2)nc2ccsc12	0	0	20.6µM	10µM	?	16.4µM	6.51µM	?	?	0
COc1ccc(Br)cc1CN1CCCC(C(=O)N2CCCCC2)C1 (stereo unspecified)	0	0	0	0	0	0	-	-	-	-
CN(C)C(CNC(=O)c1ccc(S(=O)(=O)Nc2ccccc2F)cc1)c1ccco1 (stereo unspecified)	0	0	0	0	0	?	-	-	-	-
